# “And” between values parts separate entries of the source, which are not always exact repeats. Equal entries are not always repeated. Records with an inconclusive call do not appear. A call without a number means that no potency is given here. More than one record can exist for a structure, and the calls need not agree. The source made the active and inactive calls. Calls follow the shape of the dose curve; as a rule, active = well fitted cell-killing curve with a large enough effect in the repeat runs (not every such curve was filed as active); inconclusive = weak or mixed curves, or effect the other way; inactive = no such curve, though single readings can be large or run the other way.
# Experiment: qHTS assay to identify small molecule antagonists of the estrogen related receptor signaling pathway with the pleiotropic PPARgamma coactivator (PGC) from Tox21 10K library - cell viability counter screen (AID 1224840); also: nearly all actives have a fitted effect of over 40% in size
# Conditions: PGC/ERR reporter cells viability, CellTiter-Fluor, 17.5 h; series mostly up to 92.4 µM
# Source text: National Center for Advancing Translational Sciences [NCATS]
# NIH Chemical Genomics Center [NCGC]
# U.S. Environmental Protection Agency [EPA]
# National Institutes of Environmental Health Sciences [NIEHS]
# National Toxicology Program [NTP]
# U.S. Food and Drug Administration [FDA]
# Estrogen related receptors (ERRs), the first orphan nuclear receptors discovered, play an important role in the control of cellular energy metabolism. ERRs are required for high-energy production in response to the environmental challenges. The pleiotropic PPARgamma coactivator (PGC) is a major partner of ERR and a key regulator in energy homeostasis. Together they have been implicated in the etiology of metabolic disorders such as Type 2 diabetes and metabolic syndrome. ERR-alpha was also identified as an adverse marker for breast cancer progression; ERR-alpha-positive tumors have a poor prognosis. To screen and to identify environmental compounds that perturb the ERR and PGC/ERR signaling pathways could provide valuable information for potential therapeutic or preventive measures in the treatment of metabolic disease. To differentiate true PGC/ERR antagonists or agonist from cytotoxic substances, the assay is multiplexed with cell viability assay.
# Tox21 Assay Protocol Summary:
# The PGC/ERR cells were dispensed at 2,000 cells/5 ul/well in 1536-well white plates using a Multidrop dispenser. After the assay plates were incubated at a 37 C/5% CO2 incubator for 6 hours, 23 nL of compounds dissolved in DMSO, positive and negative controls or DMSO only was transferred to the assay plate by a pin tool. The plates were incubated at 37 C for 17.5 hours. 1 ul/well of CellTiter-Fluor reagent was added into the assay plates using a Flying Reagent Dispenser. After 30-minute incubation at 37 C/5% CO2, the fluorescence intensity in the plates was measured using a ViewLux plate reader.
# Potency is read from the fitted curve at half-maximal effect.
row,Compound,Potency
1,C[N+](C)(C)Cc1ccccc1,inactive
2,O=P1(N(CCCl)CCCl)NCCCO1 (stereo not given),inactive
3,COc1ccc(N)cc1,inactive
4,CNC,inactive
5,CCCC[n+]1cccc(C)c1,inactive
6,CCC[N+]1(C)CCCCC1,inactive
7,CCCCn1cc[n+](C)c1,inactive
8,CC(=O)[O][Hg][c]1ccccc1,1.92 µM (active) and 2.43 µM (active) and 6.68 µM (active)
9,CCC[N+]1(C)CCCC1,inactive
10,O=C(O)CCl,inactive
11,CC(=O)O,inactive
12,CCCC[n+]1ccccc1C,inactive
13,CC(Cl)(Cl)C(=O)O,inactive
14,O=[N+]([O-])c1ccccc1O,inactive
15,CCCCCCCCCCCC(=O)O,inactive
16,COCC(=O)N(c1c(C)cccc1C)C(C)C(=O)OC (stereo not given),inactive
17,CCCCCCCCCCCCOS(=O)(=O)O,inactive
18,O=C(O)COc1ccc(Cl)cc1Cl,inactive
19,COc1ccccc1N,inactive
20,Cc1cc(Cl)ccc1OCC(=O)O,inactive

row,Compound,Potency
1,Nc1ccc(Cl)cc1,inactive
2,CN(C)[C@@H]1C(=O)C(C(N)=O)=C(O)[C@@]2(O)C(=O)C3=C(O)c4c(O)cccc4[C@@](C)(O)[C@H]3[C@H](O)[C@@H]12,inactive
3,CC[N+]1(C)CCCC1,inactive
4,CCCCCC[n+]1ccccc1,inactive
5,O=c1nc(O)n(Cl)c(=O)n1Cl,inactive
6,Oc1cccc2cccnc12,2.43 µM (active) and inactive
7,N#CS,inactive
8,C1CCC(NC2CCCCC2)CC1,inactive
9,COP(=O)(OC)C(O)C(Cl)(Cl)Cl (stereo not given),inactive
10,O=S(=O)(O)O,inactive
11,CCCCCCCCCCCCCC[P+](CCCCCC)(CCCCCC)CCCCCC,21.8 µM (active) and 21.9 µM (active)
12,CCCC[n+]1ccc(C)cc1,inactive
13,OCCOc1ccccc1,inactive
14,C[C@]12CCC(=O)C=C1CC[C@@H]1[C@@H]2CC[C@]2(C)C(=O)CC[C@@H]12,inactive
15,CC[n+]1ccccc1,inactive
16,C=CCOC(Cn1ccnc1)c1ccc(Cl)cc1Cl (stereo not given),48.6 µM (active) and inactive
17,O=C(O)CC(O)(CC(=O)O)C(=O)O,inactive
18,COP(=O)(OC)OC=C(Cl)Cl,inactive
19,O=[N+]([O-])O,inactive
20,CCCCCCCCCCCCCCCCn1cc[n+](C)c1,inactive and 61.7 µM (active) and 27.4 µM (active)
